Screen size: about 330,000 compounds; about 980 (0.3%) were called active. The sample holds actives, similar compounds and a random draw of the others, so the mix is not that of the screen. Unmarked numbers belong to inactive results.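 How the source made its calls: active means percent response vs DMSO below 50%; inconclusive means fewer than 70 events counted for the yeast strain; inactive means the rest.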
Test: compounds altering RPL19A-GFP fluorescence, TOR branch – cell-based, S. cerevisiae, multiplex flow cytometry, MLPCN, primary screen (AID 2025);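 further: median channel GFP fluorescence of the barcoded RPL19A-GFP strain; ratio of sample median GFP to plate DMSO average so 100% = DMSO; lower means less RPL19A-GFP as with rapamycin TOR inhibition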
Details: S. cerevisiae RPL19A-GFP strain, 3 h, at 10 µM, active compounds read low

Row | SMILES | percent response vs DMSO
1 | C/C(CCc1c[nH]c2ccccc12)=N\O | 100%
2 | Cc1cccc2c(CCN)c[nH]c12 | 101%
3 | OC1/C(=C/c2ccc(C(F)(F)F)cc2)N2CCC1CC2 (stereo not given) | 97.2%
4 | NCCc1c[nH]c2ccc(O)cc12 | 32.1% [may fluoresce violet] (active)
5 | OCC#CC[N+]1(CC#Cc2ccccc2)CCCC1 | 99.6%
